The structures appear in SMILES notation. Records with an inconclusive call do not appear. Unmarked numbers belong to inactive results. The source made the active and inactive calls. Unless noted, calls come from the whole dose curve; as a rule, active = well fitted curve in the direction sought with a large enough effect in the repeat runs; inconclusive = weak or mixed curves; inactive = no such curve, though single readings can be large; an effect the other way counts as inactive or inconclusive.

A short description of assay [1]: qHTS assay to identify aromatase inhibitors - cell viability counter screen (AID 743084).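 Note: cells stimulated with testosterone during compound exposure; nearly all actives have a fitted effect of over 55% in size.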 Note: potency is the fitted concentration of half-maximal effect.
Assay [2] is described as follows: qHTS assay to identify small molecule that activate the aryl hydrocarbon receptor (AhR) signaling pathway - cell viability counter screen (AID 743086).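 Note: HepG2 liver cells carrying the AhR DRE luciferase reporter; series mostly up to about 70 µM; nearly all actives have a fitted effect of over 45% in size.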 The method in brief: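 HepG2-AhR-luc (HG2L7.5c1) cells, 4000/well, were preincubated 5 h at 37C, exposed to compound in qHTS format for 24 hr at 37C, then given CellTiter-Fluor for 30 min; viability was read as fluorescence in the reporter wells.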
(In qHTS, concentration-response curves come from the screen itself.)

In assay [3] the target is Peroxisome proliferator-activated receptor gamma (Homo sapiens) (UniProt P37231). Briefly: qHTS assay to identify small molecule agonists of the peroxisome proliferator-activated receptor gamma (PPARg) signaling pathway (AID 743094; active = well fitted activation curve with a large enough effect in the signal ratio in the repeat runs, not every such curve was filed as active; the % refers to the signal ratio). Put shortly: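 Cell-based bla reporter, HEK293H background, PPARg-driven UAS. Pre-incubation 5 h, 37C, 5% CO2. Compound 17 h, 37C. Substrate 1 h RT; fluorescence.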
Chain of Peroxisome proliferator-activated receptor gamma (Homo sapiens) (P37231 whole entry, looked up): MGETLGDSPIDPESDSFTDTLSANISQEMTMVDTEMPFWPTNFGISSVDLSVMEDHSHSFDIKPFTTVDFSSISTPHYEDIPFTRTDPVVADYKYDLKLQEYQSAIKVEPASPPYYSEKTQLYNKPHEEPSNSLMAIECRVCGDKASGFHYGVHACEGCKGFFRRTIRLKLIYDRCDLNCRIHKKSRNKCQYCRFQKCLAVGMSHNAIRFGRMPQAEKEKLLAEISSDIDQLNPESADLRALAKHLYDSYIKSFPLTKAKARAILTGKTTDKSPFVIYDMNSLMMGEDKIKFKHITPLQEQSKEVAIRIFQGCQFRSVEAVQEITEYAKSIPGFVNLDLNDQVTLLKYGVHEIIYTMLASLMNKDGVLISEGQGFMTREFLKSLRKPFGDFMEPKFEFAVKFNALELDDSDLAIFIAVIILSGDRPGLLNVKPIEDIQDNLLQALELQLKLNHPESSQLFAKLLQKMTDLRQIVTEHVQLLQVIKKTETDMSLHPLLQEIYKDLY

Assay [4] shares this target. Briefly: qHTS assay to identify small molecule antagonists of the peroxisome proliferator-activated receptor gamma (PPARg) signaling pathway (AID 743191; calls by dose curve; note: series mostly up to about 63 µM; nearly all actives have a fitted effect of over 30% in size). The method in brief:
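GeneBLAzer PPARg UAS-bla HEK293H cells carrying a UAS-driven beta-lactamase reporter were plated at 3000 cells/well, preincubated 5 h at 37C, then given compound for 17 h at 37C; LiveBLAzer B/G FRET substrate was read after 1 h at room temperature.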

The nature of assay [5]: qHTS assay to identify small molecule antagonists of the peroxisome proliferator-activated receptor gamma (PPARg) signaling pathway - cell viability counter screen (AID 743194). Note: nearly all actives have a fitted effect of over 55% in size. Note: potency is the fitted concentration of half-maximal effect. The note with it: Potency: co-treated with 50 nM rosiglitazone unless noted. The method in brief: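 PPARg-UAS-bla HEK293H cells were plated, rested 5 h at 37 C, then treated with compounds plus rosiglitazone (50 nM final) for 17 h at 37 C; viability was then read by CellTiter-Glo luminescence after 30 min at room temperature.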

A short description of assay [6]: qHTS assay for small molecule agonists of the antioxidant response element (ARE) signaling pathway (AID 743202; active = well fitted activation curve with a large enough effect in the signal ratio in the repeat runs, not every such curve was filed as active; the % refers to the signal ratio). Put shortly:
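Following a 16 h, 37 C exposure of reporter HepG2 cells (ARE-driven beta-lactamase, 2,000 cells/well) to compounds, FRET substrate was applied for 2 h at room temperature and fluorescence intensity recorded.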

A short description of assay [7]: qHTS assay for small molecule agonists of the antioxidant response element (ARE) signaling pathway - cell viability counter screen (AID 743203; calls by dose curve; note: nearly all actives have a fitted effect of over 55% in size; note: potency is the fitted concentration of half-maximal effect). The method in brief: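 Measured in the same wells as the beta-lactamase ARE reporter, this read-out is CellTiter-Glo luminescence from HepG2 ARE-bla cells given compounds for 16 hrs.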
Assay [8] in a line: qHTS assay for small molecule activators of the heat shock response signaling pathway - cell viability counter screen (AID 743209). Note: nearly all actives have a fitted effect of over 50% in size. Note: potency is the fitted concentration of half-maximal effect. The method in brief:
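Same-well multiplex: after 2.5 h room-temperature incubation with LiveBLAzer B/G substrate and fluorescence reading, CellTiter-Glo reagent was added to HSE-bla HeLa cells that had received compound for 5 h at 37 C; luminescence read after 30 min.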

Assay [9] in a line: qHTS assay for small molecule activators of the heat shock response signaling pathway (AID 743210; active = well fitted activation curve with a large enough effect in the signal ratio in the repeat runs, with a control signal flat, not every such curve was filed as active; the % refers to the signal ratio; note: series mostly up to about 63 µM). Put shortly:
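Heat shock element–beta-lactamase HeLa reporter cells; qHTS with compounds for 5 h at 37 C; detection by FRET substrate fluorescence after 2.5 h at RT.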

Assay [10] in a line: qHTS assay to identify small molecule agonists of the peroxisome proliferator-activated receptor delta (PPARd) signaling pathway - cell viability counter screen (AID 743211). Note: nearly all actives have a fitted effect of over 55% in size. Note: potency is the fitted concentration of half-maximal effect. Put shortly: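 Viability was measured as CellTiter-Glo luminescence (30 min, room temperature) in the same wells as the beta-lactamase readout. GeneBLAzer PPARd UAS-bla HEK293H cells received compound after 5 h plating and were incubated 17 h at 37 C.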

Assay [11] in a line: qHTS assay to identify small molecule antagonists of the peroxisome proliferator-activated receptor delta (PPARd) signaling pathway - cell viability counter screen (AID 743213). Note: nearly all actives have a fitted effect of over 50% in size. Note: potency is the fitted concentration of half-maximal effect. Put shortly:
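HEK293H cells with the PPARd UAS-bla reporter, co-treated 17 h at 37 C with compounds and L165041 (300 nM final), were lysed with CellTiter-Glo. Luminescence indicated viable cell content.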

For assay [12], the target named is Bile acid receptor (Homo sapiens) (UniProt Q96RI1). Briefly: qHTS assay to identify small molecule antagonists of the farnesoid-X-receptor (FXR) signaling pathway (AID 743217; active = well fitted inhibition curve with a large enough effect in the signal ratio in the repeat runs, not every such curve was filed as active; the % refers to the signal ratio). The method in brief:
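FRET fluorescence after 2 h room-temperature LiveBLAzer loading gives the readout. Prior step: FXR-bla HEK 293T cells, seeded and incubated 5 h, received test compounds plus 50 uM final CDCA for 16 h at 37 °C.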

Assay [13] in a line: qHTS assay to identify small molecule agonists of the farnesoid-X-receptor (FXR) signaling pathway - cell viability counter screen (AID 743218). Note: nearly all actives have a fitted effect of over 45% in size. Note: potency is the fitted concentration of half-maximal effect. Put shortly:
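Readout: CellTiter-Glo luminescence, 30 min RT, multiplexed after the FXR-bla FRET reading. HEK 293T FXR-UAS-bla cells received compound 5 h post-plating and were incubated 16 h at 37 C.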

Assay [14] in a line: qHTS assay to identify small molecule antagonists of the farnesoid-X-receptor (FXR) signaling pathway - cell viability counter screen (AID 743221; active = well fitted cell-killing curve with a large enough effect in the repeat runs, not every such curve was filed as active; note: nearly all actives have a fitted effect of over 50% in size; note: potency is the fitted concentration of half-maximal effect). Put shortly:
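Cytotoxicity counter screen run in the FXR-bla reporter wells: HEK 293T cells exposed to compound with 50 uM (final) chenodeoxycholic acid for 16 h, 37 C, then viability measured by CellTiter-Glo luminescence after 30 min, room temperature.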

For assay [15], the target named is Aryl hydrocarbon receptor (Homo sapiens) (UniProt P35869). Briefly: qHTS assay to identify small molecule that activate the aryl hydrocarbon receptor (AhR) signaling pathway (AID 743085).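 For activation: HG2L7.5c1 human HepG2 liver cells with stably integrated DRE-driven firefly reporter; series mostly up to about 70 µM.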 Note: nearly all actives have a fitted effect of over 15% in size. Note: potency is the fitted concentration of half-maximal effect. The method in brief: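 Luminescence (ONE-Glo) from a dioxin-responsive-element luciferase reporter in HG2L7.5c1 HepG2 cells after 24 hr compound exposure at 37C; viability measured by CellTiter-Fluor fluorescence beforehand.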
Chain of Aryl hydrocarbon receptor (Homo sapiens) (P35869 whole entry, looked up): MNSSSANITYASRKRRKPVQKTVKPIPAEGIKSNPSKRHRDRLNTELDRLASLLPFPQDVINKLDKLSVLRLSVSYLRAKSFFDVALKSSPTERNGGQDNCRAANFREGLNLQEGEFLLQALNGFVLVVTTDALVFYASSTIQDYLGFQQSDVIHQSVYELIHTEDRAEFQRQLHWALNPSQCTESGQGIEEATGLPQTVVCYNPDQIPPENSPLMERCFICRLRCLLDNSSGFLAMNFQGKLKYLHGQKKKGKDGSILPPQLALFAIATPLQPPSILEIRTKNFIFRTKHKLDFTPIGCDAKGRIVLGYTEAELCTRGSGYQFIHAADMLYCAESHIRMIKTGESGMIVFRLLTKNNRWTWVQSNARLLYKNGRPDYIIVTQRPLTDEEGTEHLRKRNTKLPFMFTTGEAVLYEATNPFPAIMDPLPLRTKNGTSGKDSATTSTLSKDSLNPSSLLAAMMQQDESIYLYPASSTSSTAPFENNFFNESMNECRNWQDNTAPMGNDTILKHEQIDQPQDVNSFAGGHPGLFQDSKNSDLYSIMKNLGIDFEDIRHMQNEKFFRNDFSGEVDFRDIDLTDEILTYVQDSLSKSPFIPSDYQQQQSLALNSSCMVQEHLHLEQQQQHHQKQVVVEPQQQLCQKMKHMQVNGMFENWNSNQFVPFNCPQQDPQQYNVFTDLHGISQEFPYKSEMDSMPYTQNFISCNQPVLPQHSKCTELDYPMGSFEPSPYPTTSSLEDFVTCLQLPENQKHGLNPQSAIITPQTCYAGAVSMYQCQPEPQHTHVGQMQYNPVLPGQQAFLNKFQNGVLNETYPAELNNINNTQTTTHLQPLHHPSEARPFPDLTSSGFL

Assay [16] deals with Peroxisome proliferator-activated receptor delta (Homo sapiens) (UniProt Q03181). Briefly: qHTS assay to identify small molecule agonists of the peroxisome proliferator-activated receptor delta (PPARd) signaling pathway (AID 743212; calls by dose curve). Put shortly: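 Beta-lactamase reporter read by fluorescence (LiveBLAzer B/G FRET, 2 h, room temperature). Test agents, in DMSO, incubated at 37 C with PPARd-bla HEK293H cells.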
Chain of Peroxisome proliferator-activated receptor delta (Homo sapiens) (Q03181 whole entry, looked up): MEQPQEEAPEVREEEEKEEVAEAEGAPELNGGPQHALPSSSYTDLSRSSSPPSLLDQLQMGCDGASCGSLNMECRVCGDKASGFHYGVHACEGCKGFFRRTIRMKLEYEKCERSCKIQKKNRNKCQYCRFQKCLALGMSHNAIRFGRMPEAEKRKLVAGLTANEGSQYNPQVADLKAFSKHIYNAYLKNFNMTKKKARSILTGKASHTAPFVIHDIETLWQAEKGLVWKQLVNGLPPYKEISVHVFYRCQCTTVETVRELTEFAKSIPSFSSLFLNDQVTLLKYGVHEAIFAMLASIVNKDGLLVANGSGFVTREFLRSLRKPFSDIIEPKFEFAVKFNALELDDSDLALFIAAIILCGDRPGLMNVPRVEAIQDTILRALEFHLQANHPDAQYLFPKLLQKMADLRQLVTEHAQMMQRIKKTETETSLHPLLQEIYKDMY

Assay [17] has the same target. Briefly: qHTS assay to identify small molecule antagonists of the peroxisome proliferator-activated receptor delta (PPARd) signaling pathway (AID 743215; active = well fitted inhibition curve with a large enough effect in the signal ratio in the repeat runs, not every such curve was filed as active; the % refers to the signal ratio;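 note: cells stimulated with agonist L165041 at 300 nM final during compound exposure; series mostly up to about 62 µM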). The method in brief: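 Fluorescence from cleaved LiveBLAzer B/G FRET substrate (2 h, room temperature) reports PPARd-driven beta-lactamase in HEK293H UAS-bla cells. Cells had been treated 17 h at 37 C with compound plus 300 nM final L165041.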

Assay [18] addresses Vitamin D3 receptor (Homo sapiens) (UniProt P11473). Briefly: qHTS assay to identify small molecule agonists of the vitamin D receptor (VDR) signaling pathway (AID 743222; calls by dose curve). The method in brief: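 Following 4 h attachment at 37C, VDR-bla cells (2,000 per well) received DMSO-dissolved compounds or controls. After 16 h incubation, LiveBLAzer B/G FRET substrate was added and fluorescence read 2 h later at room temperature.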

The target is the same in assay [19]. Briefly: qHTS assay to identify small molecule antagonists of the vitamin D receptor (VDR) signaling pathway (AID 743223; active = well fitted inhibition curve with a large enough effect in the signal ratio in the repeat runs, not every such curve was filed as active; the % refers to the signal ratio). Put shortly:
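Antagonist mode: compound added to VDR-bla cells alongside agonist 1alpha,25-dihydroxyvitamin D3 (3 nM final), incubation 16 h at 37C. Read-out is LiveBLAzer FRET fluorescence, 2 h at room temperature.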

The target of assay [20] is Bile acid receptor (Homo sapiens) (UniProt Q96RI1). Briefly: qHTS assay to identify small molecule agonists of the farnesoid-X-receptor (FXR) signaling pathway (AID 743220; active = well fitted activation curve with a large enough effect in the signal ratio in the repeat runs, not every such curve was filed as active; the % refers to the signal ratio). The method in brief:
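FXR-UAS-bla HEK 293T cells carrying a UAS-driven beta-lactamase reporter were plated for 5 h at 37C/5% CO2, then exposed to DMSO-dissolved Tox21 10K compounds for 16 h at 37C. A LiveBLAzer B/G FRET substrate was loaded for 2 h at room temperature before fluorescence reading.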

Chain of Vitamin D3 receptor (Homo sapiens) (P11473 whole entry, looked up): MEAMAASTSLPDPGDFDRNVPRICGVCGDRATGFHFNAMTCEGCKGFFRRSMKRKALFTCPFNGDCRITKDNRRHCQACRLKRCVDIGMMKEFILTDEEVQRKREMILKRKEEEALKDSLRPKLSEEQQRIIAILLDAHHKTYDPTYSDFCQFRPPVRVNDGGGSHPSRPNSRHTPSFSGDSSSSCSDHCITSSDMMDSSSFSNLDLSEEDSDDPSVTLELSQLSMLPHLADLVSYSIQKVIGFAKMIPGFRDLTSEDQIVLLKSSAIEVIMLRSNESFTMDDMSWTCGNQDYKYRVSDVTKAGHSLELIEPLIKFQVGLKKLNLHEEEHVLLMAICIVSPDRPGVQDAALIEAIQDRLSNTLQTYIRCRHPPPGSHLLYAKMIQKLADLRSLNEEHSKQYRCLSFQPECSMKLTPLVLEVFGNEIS
Chain of Bile acid receptor (Homo sapiens) (Q96RI1 whole entry, looked up): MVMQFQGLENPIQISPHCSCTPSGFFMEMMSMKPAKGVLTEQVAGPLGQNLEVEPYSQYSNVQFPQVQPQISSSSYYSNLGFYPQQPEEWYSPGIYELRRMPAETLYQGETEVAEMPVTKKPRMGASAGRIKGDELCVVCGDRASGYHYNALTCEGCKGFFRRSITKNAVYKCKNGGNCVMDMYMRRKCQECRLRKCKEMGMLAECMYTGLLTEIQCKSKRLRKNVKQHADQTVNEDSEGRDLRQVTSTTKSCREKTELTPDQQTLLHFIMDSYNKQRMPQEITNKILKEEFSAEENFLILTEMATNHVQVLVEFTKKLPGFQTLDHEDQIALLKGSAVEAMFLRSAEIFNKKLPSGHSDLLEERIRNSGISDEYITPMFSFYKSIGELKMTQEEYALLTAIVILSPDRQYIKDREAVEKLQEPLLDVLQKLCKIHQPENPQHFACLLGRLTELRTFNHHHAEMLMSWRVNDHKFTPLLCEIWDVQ

For the compound `C=CCBr`, the Potency entry in assay [1], in assay [2], in assay [3], in assay [4], in [5] and in assay [6] was “inactive” in each case. Moreover, the Potency result in [7], in assay [8], in [9], in assay [10], in assay [11] and in assay [12] was “inactive” in each case. The Potency entry in [13] and in assay [14] was “inactive” in each case.

With `Nc1ccc(N=Nc2ccccc2)cc1`, the Potency in assay [1] is 24300 nM (active); in assay [15], 26500 nM (active). Also, the Potency entry in [7] and in assay [8] was “inactive” throughout.

On to `CC(=O)[O][Pb]([c]1ccccc1)([c]1ccccc1)[c]1ccccc1`, for which the Potency in assay [1] was 193 nM (active); in [5], 110 nM (active); in assay [7], 172 nM (active); in [8], 9770 nM (active); in assay [10], 1230 nM (active); in assay [11], 1230 nM (active). Moreover, the Potency in assay [13] is 549 nM (active); in assay [14], 1100 nM (active). Besides, in assay [15], the Potency result is “inactive”.

As for `COCCC#N`, the Potency entry in assay [1], in assay [2], in [3], in assay [5], in [6] and in [7] was “inactive” throughout. Also, the Potency entry in [8], in [9], in assay [10], in assay [16], in assay [11] and in assay [17] was “inactive” each time. Also, the Potency result in assay [13], in [18] and in assay [19] was “inactive” each time.

In the case of `CC(C)=CCN1CC[C@@]2(C)c3cc(O)ccc3C[C@@H]1[C@@H]2C`, the Potency result in assay [1], in assay [2], in assay [3], in [4], in assay [5] and in assay [6] was “inactive” throughout. Also, the Potency result in assay [7], in assay [8], in [9], in assay [10], in assay [11] and in assay [17] was “inactive” each time. In addition, the Potency entry in [14], in assay [18] and in assay [19] was “inactive” each time.

Consider `O=C(NC(=O)c1ccccc1Cl)Nc1ccc(OC(F)(F)F)cc1`, for which the Potency result in [1], in assay [2], in assay [3], in assay [4], in assay [5] and in [7] was “inactive” in each case. The Potency result in assay [8], in [9], in assay [10], in assay [16], in assay [11] and in [17] was “inactive” throughout. Further, the Potency result in assay [13], in assay [20], in [14] and in assay [19] was “inactive” throughout.

Take `ClC(Cl)C(Cl)(Cl)Cl`: the Potency result in [1], in [2], in assay [3], in [4], in assay [5] and in [6] was “inactive” throughout. The Potency entry in assay [7], in assay [8], in assay [9], in [10], in [16] and in assay [17] was “inactive” in each case. Also, the Potency result in assay [12], in assay [13], in assay [14] and in [18] was “inactive” in each case.

Consider `CCN(CC)C(=O)N[C@@H]1C=C2c3cccc4[nH]cc(c34)C[C@@H]2N(C)C1`, for which the Potency result in assay [1], in [2], in assay [3], in assay [4], in assay [5] and in assay [6] was “inactive” each time. The Potency result in [7], in assay [9], in assay [10], in [11], in assay [20] and in assay [14] was “inactive” in each case. The Potency result in assay [18] is “inactive”.

These data come from PubChem BioAssay (Tox21).
